Screens from PubChem.
Only a selection was taken, and hits are over-represented in it overall.
APE1 inh – inhibitors of human APE1 endonuclease; P27695; recombinant APE1, TAMRA/BHQ-2 abasic DNA cleavage fluorescence; Potency, µM (top dose mostly 65.8 µM), usual class: inhibitors; 350,000 tested, 0.35% active; AID 2517; also: nearly all actives have a fitted effect of over 55% in size
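0.75 nM APE1 + cpd, 15 min RT; start w/ 50 nM TAMRA/BHQ-2 THF-abasic dsDNA; kinetic fluor 525/598 nm ×3 reads @60 s; Δ(read3−read1); normalized to DMSO and NSC13755 control wells.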
GoLoco inh red – blocks human Gai1 binding to RGS12 GoLoco peptide, red readout; P63096; Gai1:RGS12 GoLoco peptide FP, rhodamine, 10 min; 230,000 tested, 0.44% active; Potency, µM (highest dose often 61.6 µM), most hits filed as inhibitors; active = well fitted inhibition curve with a large enough effect, not every such curve was filed as active; inactive = no such curve, though single readings can be large or run the other way; also: nearly all actives have a fitted effect of over 30% in size
BLM helicase inh – Bloom syndrome helicase (human) inhibition; Potency, µM (highest dose often 56.1 µM), hits mostly inhibitors; AID 2528; recombinant BLM DNA unwinding, fluorescence dequenching; 350,000 tested, 0.2% active; P54132; also: nearly all actives have a fitted effect of over 35% in size
JMJD2E inh – JMJD2E (human) inhibition; JMJD2E catalytic domain, FDH-coupled NADH fluorescence (FDH is formaldehyde dehydrogenase); Potency, µM (doses to about 57.1 µM), usual class: inhibitors; 230,000 tested, 1.6% active; AID 2147; active = well fitted inhibition curve with a large enough effect, not every such curve was filed as active; inconclusive = small, poorly fitted or top-dose-only effect, or another doubt; inactive = no such curve, though single readings can be large or run the other way; also: nearly all actives have a fitted effect of over 50% in size
Target sequence (B2RXH2 1-337 limits assumed): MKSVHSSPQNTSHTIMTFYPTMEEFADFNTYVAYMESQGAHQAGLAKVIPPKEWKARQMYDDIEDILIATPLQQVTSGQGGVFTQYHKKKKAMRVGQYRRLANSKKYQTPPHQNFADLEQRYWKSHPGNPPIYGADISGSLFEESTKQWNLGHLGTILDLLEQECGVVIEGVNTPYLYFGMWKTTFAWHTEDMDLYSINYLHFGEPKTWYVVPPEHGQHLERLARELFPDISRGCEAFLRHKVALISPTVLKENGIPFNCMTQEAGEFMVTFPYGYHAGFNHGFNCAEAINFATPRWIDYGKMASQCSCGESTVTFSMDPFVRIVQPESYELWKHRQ
L3MBTL1 inh – blocks human L3MBTL1 | Q9Y468 | AlphaScreen L3MBTL1–H3K9me1 peptide binding | Potency, µM (top dose mostly 57.1 µM), usual class: inhibitors | 230,000 tested, 0.66% active | AID 485360; also: nearly all actives have a fitted effect of over 60% in size
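First, the protein-peptide complex forms for 30 min at room temperature (L3MBTL1 50 nM, biotinylated H3K9me1 peptide 75 nM). Next, compounds are pin-transferred and incubated 30 min. Finally, AlphaScreen beads are added and read after 30 min.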
RECQ1 helicase – inhibitors of human RECQ1 DNA helicase; Potency, µM (doses to about 57.3 µM), most hits filed as inhibitors; AID 2549; P46063; 240,000 tested, 0.54% active; RECQ1 DNA unwinding, red fluorescence kinetic read; also: nearly all actives have a fitted effect of over 30% in size
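50 nM RECQ1T1 preincubated 15 min with compound in Tris pH 8.0 buffer with MgCl2, DTT, Tween-20 and 2.5 ug/ml poly(dI-dC); started with 200 nM TAMRA/BHQ-2 forked duplex and 2 mM ATP. Unwinding read as fluorescence (525/598 nm), two reads 2 h apart.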
Of the large screens only hits and unclear results are named; the others gave an inactive call. Unless noted, calls follow the shape of the dose curve; as a rule, active = well fitted curve in the direction sought with a large enough effect; inconclusive = small, poorly fitted or top-dose-only effect, or another doubt; inactive = no such curve, though single readings can be large; an effect the other way counts as inactive or inconclusive.

O=C(NC1(C(F)(F)F)Oc2ccc(Cl)cc2O1)N1CCC2(CC1)OCCO2 (centres undefined)	JMJD2E inh 15.8µM (no result: L3MBTL1 inh)
O=C1C(Cl)=C(Cl)C(=O)C(Cl)=C1Cl	APE1 inh 39.8µM, GoLoco inh red 0.224µM, JMJD2E inh inconclusive, RECQ1 helicase inconclusive (no result: L3MBTL1 inh)
C1=C(c2c[nH]c3ccccc23)CCNC1	JMJD2E inh 25.1µM (no result: GoLoco inh red)
CCOc1ccccc1N=C1SCCCN1C	GoLoco inh red 3.55µM
Cc1ccc(/C=C2/C(=O)NC(=O)N(C)C2=O)cc1	none
CCCCN1C(=O)/C(=C\c2ccco2)C(=O)N(CCc2ccccc2)C1=O	APE1 inh inconclusive, BLM helicase inh inconclusive, L3MBTL1 inh inconclusive, RECQ1 helicase 31.6µM
Cc1cccc(-n2c(O)c(/C=C/C=Nc3ccccc3)c(=O)[nH]c2=O)c1	none
CN[C@H]1C[C@H]2O[C@@](C)([C@H]1OC)n1c3ccccc3c3c4c(c5c6ccccc6n2c5c31)C(=O)NC4	APE1 inh inconclusive, JMJD2E inh inconclusive, RECQ1 helicase 28.2µM
CSc1ncc(/C=C2/C(=O)NC(=O)N(c3ccc(C)cc3)C2=O)cn1	JMJD2E inh inconclusive
O=C1NC(=O)N(Cc2ccccc2)C(=O)/C1=C\c1ccco1	APE1 inh inconclusive, BLM helicase inh inconclusive, L3MBTL1 inh inconclusive, RECQ1 helicase inconclusive
Cc1ccc(N2C(=O)NC(=O)/C(=C\c3cnc(-c4ccccc4)nc3)C2=O)cc1	JMJD2E inh 3.16µM
O=C(CCl)c1ccc(Cl)cc1Cl	none (no result: BLM helicase inh, JMJD2E inh, L3MBTL1 inh)
CC(C)(O)[C@@H]1[C@H]2OC(=O)[C@@H]1[C@]1(O)C[C@H]3O[C@]34C(=O)O[C@H]2[C@]14C	none (no result: GoLoco inh red, BLM helicase inh, JMJD2E inh, L3MBTL1 inh, RECQ1 helicase)
CC(=O)O.CC(=O)O.[Cd]	APE1 inh 3.98µM, BLM helicase inh inconclusive, JMJD2E inh 20µM, RECQ1 helicase inconclusive (no result: L3MBTL1 inh)
CSc1ncc(/C=C2/C(=O)NC(=O)N(c3ccc(Cl)cc3)C2=O)cn1	JMJD2E inh inconclusive (no result: L3MBTL1 inh)
C[C@@]12CC[C@H]3[C@H](CCC4=CC(=O)CC[C@H]43)[C@H]1CC[C@H]2OC1(O)C(=O)c2ccccc2C1=O	none (no result: APE1 inh, BLM helicase inh, JMJD2E inh, L3MBTL1 inh, RECQ1 helicase)
CNCCc1c[nH]c2ccc(O)cc12	JMJD2E inh 22.4µM (no result: L3MBTL1 inh)
OCCCc1ccc(O)c(O)c1	JMJD2E inh inconclusive
O=C(O)/C=C\C(=O)O	none (no result: BLM helicase inh, JMJD2E inh)
CCOC(=O)CC(SP(=O)(OC)OC)C(=O)OCC (centres undefined)	none (no result: BLM helicase inh, JMJD2E inh, L3MBTL1 inh)
CC1CCCC(C2(O)C(=O)Nc3ccccc32)C1=O (centres undefined)	GoLoco inh red 14.1µM
Oc1cc[c]([Hg][Cl])cc1	none (no result: APE1 inh, GoLoco inh red, JMJD2E inh, L3MBTL1 inh, RECQ1 helicase)
C[C@@H]1O[C@H](OC2[C@@H](O)[C@H](O)C(O)[C@H](O)[C@H]2O)[C@@H](N)C[C@@H]1N=C(N)C(=O)O (some centres undefined)	none (no result: APE1 inh, BLM helicase inh, JMJD2E inh, L3MBTL1 inh, RECQ1 helicase)
CCC(=O)N1N=C(c2c(O)n(CCc3ccccc3)c(=O)[nH]c2=O)CC1c1ccc(OC)c(OC)c1 (centres undefined)	JMJD2E inh 20µM (no result: L3MBTL1 inh)
O=C(CCC(=O)N1CCOc2ccc(Cl)cc21)N1CCC2(CC1)OCCO2	none (no result: GoLoco inh red, JMJD2E inh, L3MBTL1 inh, RECQ1 helicase)
O=C(O)C(O)(c1ccc(-c2ccccc2)cc1)c1ccc(-c2ccccc2)cc1	none (no result: APE1 inh, BLM helicase inh, JMJD2E inh, L3MBTL1 inh, RECQ1 helicase)
O=C(c1ccccc1)N1CCC2(CC1)OCCO2	none
COC(=O)C1(O)CC2OC1(C)n1c3ccccc3c3c4c(c5c6ccccc6n2c5c31)C(=O)NC4 (centres undefined)	none (no result: JMJD2E inh, L3MBTL1 inh)
CN1C(=O)NC(=O)/C(=C\c2ccc([N+](=O)[O-])o2)C1=O	APE1 inh inconclusive, JMJD2E inh inconclusive, L3MBTL1 inh 10µM
O=C1NC(=O)N(c2ccccc2)C(=O)/C1=C\c1ccc([N+](=O)[O-])o1	APE1 inh inconclusive, JMJD2E inh inconclusive, L3MBTL1 inh 3.16µM
CC1=C2C(=O)[C@@H]3[C@@H](CC=C4C[C@@H](O)CC[C@@]43C)[C@H]2CC[C@@]12O[C@H]1C[C@H](C)CN[C@H]1[C@@H]2C	none (no result: APE1 inh, BLM helicase inh, JMJD2E inh, L3MBTL1 inh, RECQ1 helicase)
